# Experimental data from publication PMC4336329 (PLoS ONE, 2015).
# Hit rate of the full screen: of about 310,000 compounds, about 14,000 (4.5%) showed an effect of 50% or more. Effects have a minus sign here. This excerpt belongs to a sample that is enriched for strong results.
# Molecular target: human ether-à-go-go-related gene (hERG) potassium channel (human, UniProt Q12809)
# Test: primary screen, population patch clamp on CHO cells stably expressing hERG; higher = less effect of the substance
# 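Note: peak tail current of the secondary pulse compared with the same well before compound.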
# Chain of human ether-à-go-go-related gene (hERG) potassium channel (Q12809 whole entry, looked up): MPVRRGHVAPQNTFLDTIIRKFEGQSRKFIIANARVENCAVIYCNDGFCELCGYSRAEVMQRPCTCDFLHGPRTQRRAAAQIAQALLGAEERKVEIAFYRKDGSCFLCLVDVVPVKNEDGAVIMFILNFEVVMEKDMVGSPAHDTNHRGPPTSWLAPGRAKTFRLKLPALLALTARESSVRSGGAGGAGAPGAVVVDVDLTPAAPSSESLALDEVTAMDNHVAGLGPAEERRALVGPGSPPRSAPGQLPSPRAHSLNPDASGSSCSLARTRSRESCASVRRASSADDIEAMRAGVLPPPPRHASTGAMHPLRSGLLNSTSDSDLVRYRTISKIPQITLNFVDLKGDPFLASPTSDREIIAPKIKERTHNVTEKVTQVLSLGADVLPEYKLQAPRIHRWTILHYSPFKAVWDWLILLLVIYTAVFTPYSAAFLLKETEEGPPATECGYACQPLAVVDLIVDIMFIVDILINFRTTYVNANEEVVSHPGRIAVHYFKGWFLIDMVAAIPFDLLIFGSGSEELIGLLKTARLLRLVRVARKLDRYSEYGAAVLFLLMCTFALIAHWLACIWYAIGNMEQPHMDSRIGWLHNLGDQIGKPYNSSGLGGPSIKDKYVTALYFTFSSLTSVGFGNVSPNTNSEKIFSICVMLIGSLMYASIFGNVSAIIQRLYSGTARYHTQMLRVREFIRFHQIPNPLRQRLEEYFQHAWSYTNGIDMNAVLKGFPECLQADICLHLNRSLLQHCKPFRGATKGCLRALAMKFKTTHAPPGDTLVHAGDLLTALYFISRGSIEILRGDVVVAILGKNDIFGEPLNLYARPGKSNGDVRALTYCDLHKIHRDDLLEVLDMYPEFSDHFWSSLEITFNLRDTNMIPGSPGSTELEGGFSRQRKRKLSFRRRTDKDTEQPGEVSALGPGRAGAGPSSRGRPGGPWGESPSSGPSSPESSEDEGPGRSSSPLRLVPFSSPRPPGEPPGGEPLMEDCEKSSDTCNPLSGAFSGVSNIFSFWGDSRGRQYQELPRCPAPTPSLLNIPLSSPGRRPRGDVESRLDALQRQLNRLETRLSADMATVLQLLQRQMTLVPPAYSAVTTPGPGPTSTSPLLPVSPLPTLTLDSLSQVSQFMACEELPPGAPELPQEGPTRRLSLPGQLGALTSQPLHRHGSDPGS
row,Structure (SMILES),"hERG current change (%, negative = inhibition) at 10uM"
1,COc1cccc(-c2nc(-c3ccccc3)no2)c1,1.72%
2,CC(C)Cn1c(N)c(C(=O)COC(=O)c2ccc(O)cc2O)c(=O)n(C)c1=O,8.34%
3,Cc1cc(C)n(C(C)CC(=O)Nc2ccc(-c3ccno3)cc2)n1 (stereo not drawn),1.47%
4,COc1ccc(-c2coc3c(CN4CCCCC4C)c(O)ccc3c2=O)cc1 (stereo not drawn),-39.4%
5,O=C(COc1ccccc1)NCC(=O)N1CCCCCC1,7.21%
6,COc1ccc(OCC(=O)N2CCN(C(=O)c3ccccc3)CC2)cc1,-12.6%
7,COc1cccc(O)c1CN1CCCC(C(=O)c2cccc(C(F)(F)F)c2)C1 (stereo not drawn),-57.5%
8,CC(C)c1ccc(NNC(=O)C2CCC2)cc1,3.84%
9,Cc1cccc(N2C(=O)c3cccc(Oc4ccc(Cl)cc4)c3C2=O)c1,4.76%
10,CCCCCCOc1ccc(/C(C)=N/NC2=NCCN2)cc1,-19.9%
11,COc1ccc(S(=O)(=O)Nc2cc3c4c(c2)CCN4C(=O)CC3)cc1OC,-7.56%
12,Cc1ccc(C)c(Cn2c(CN(C)Cc3ccccc3)nc3c2c(=O)n(C)c(=O)n3C)c1,-51.3%
13,CC(C)NC(=O)CSc1ncccc1-c1nc2ccccc2[nH]1,-17.1%
14,Cc1nc2c3cc(Cl)ccc3n(CCN3CCOCC3)c2s1,-52.2%
15,Cc1ccc2nc(N(CCN(C)C)C(=O)C3=COCCO3)sc2c1.Cl,-44.1%
16,COc1ccccc1N1CCN(Cc2cccc(OC)c2O)CC1,-64.9%
17,O=C(NCCCn1ccnc1)/C(=C\c1cccnc1)NC(=O)c1ccccc1F,-17.7%
18,CN1CCN(c2nc3ccccn3c(=O)c2/C=C(\C#N)S(=O)(=O)c2ccccc2)CC1,-24.9%
19,CCc1ccc(C2CC(c3ccc(Cl)cc3)n3nc(N)nc3N2)cc1 (stereo not drawn),-10.3%
20,COc1ccc2[nH]c(=O)c(CN(Cc3cccs3)C(=S)Nc3ccccc3)cc2c1,16.7%
21,CSc1ccc(CN(C)Cc2nc3cc(C(F)(F)F)ccc3c(=O)[nH]2)cc1,12.9%
